Measurements from PubChem BioAssay (NCI).
About 79,000 compounds went through this panel and 15% of them were active in at least one assay; those are over-represented in the sample as a whole. Rule as the data show it: active = growth inhibition above about 70%; inactive = the rest.

Columns and labels:
[1] = NCI Yeast Anticancer Drug Screen. Data for the rad50 strain (AID 155);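 also: 0% = growth of vehicle-only cultures of the same strain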; settings: S. cerevisiae rad50 strain growth inhibition; at 50.0 µM; hits give high values
In short: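 Readout: growth inhibition relative to vehicle-treated cultures. Compound exposure was carried out in a genetically defined yeast strain deficient in DNA damage repair.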

[2] = NCI Yeast Anticancer Drug Screen. Data for the mec2-1 strain (AID 157); settings: S. cerevisiae mec2-1 strain, at 50.0 µM, hits give high values
In short: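 Each compound was tested on mec2-1 yeast, a strain altered in DNA damage repair or cell cycle control. Growth inhibition is reported relative to vehicle.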

[3] = NCI Yeast Anticancer Drug Screen. Data for the sgs1 mgt1 strain (AID 161);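 also: 0% = growth of cultures given vehicle only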; settings: S. cerevisiae sgs1 mgt1 strain, at 50.0 µM, hits give high values
In short: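 Test agents were incubated with a DNA-repair-mutant yeast strain. Growth was then read and compared against vehicle-treated controls.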

[4] = NCI Yeast Anticancer Drug Screen. Data for the cln2 rad14 strain (AID 165);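 also: 0% = growth equal to vehicle treated cultures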; settings: S. cerevisiae cln2 rad14 strain, at 50.0 µM, hits give high values
In short: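 Test compounds were added to cln2 rad14 yeast cultures; inhibition of growth was then determined by comparison with vehicle treatment.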

[5] = NCI Yeast Anticancer Drug Screen. Data for the bub3 strain (AID 167); settings: S. cerevisiae bub3 mutant strain, at 50.0 µM, hits give high values
In short: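 Readout: yeast growth inhibition, expressed relative to vehicle-only wells. The test organism is a mutant strain from a panel with lesions in DNA repair or checkpoint genes.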

[6] = NCI Yeast Anticancer Drug Screen. Data for the mlh1 rad18 strain (AID 175); settings: S. cerevisiae mlh1 rad18 strain growth inhibition; at 50.0 µM; hits give high values
In short: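 Inhibition values reflect reduced growth of mutant yeast versus vehicle-treated controls following compound exposure; the mutations affect DNA damage repair.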

Measured: growth inhibition

C=CC1(c2ccc(Cl)c(Cl)c2)OCCO1
inactive: [1] -11.3% | [2] 15.8% | [3] 15% | [4] -6.5% | [5] 9.55% | [6] 25.4%

CC(CO)(NC(=O)c1ccccc1)C(=O)O (stereo not given)
inactive: [1] 13.4% | [2] 9.25% | [3] 22.5% | [4] 11.1% | [5] 3.45% | [6] 23.4%

CCCCCCCC(N)C(=O)O (stereo not given)
inactive: [1] 0% | [2] -2.55% | [3] 2.25% | [4] -26.2% | [5] -10.1% | [6] -12.9%

CCOC(=S)SC1OC(COC(C)=O)C(OC(C)=O)C(OC(C)=O)C1OC(C)=O (stereo not given)
inactive: [1] 57.5% | [2] 11.4% | [3] 55.2% | [4] 45.8% | [5] 17.2% | [6] 10.7%

[Cl-].[Dy+3].[O-]/N=C(\c1ccccc1)c1ccccn1.[O-]/N=C(\c1ccccc1)c1ccccn1.[O-]/N=C(\c1ccccc1)c1ccccn1
inactive: [1] 27.4% | [2] 13.3% | [3] 20.2% | [4] 12.2% | [5] 19.4% | [6] 25.1%

Cc1nn2c(-c3ccccc3)cnnc2c1-c1ccccc1
inactive: [1] -19.4% | [2] -21.1% | [3] -12.8% | [4] -26.1% | [5] 6.75% | [6] -10.8%

O=C(Nc1ccc(Cl)c(Cl)c1)Oc1ccc2ccccc2c1
inactive: [1] 13.4% | [2] 24.9% | [3] 34.5% | [4] -0.35% | [5] 4.1% | [6] 61.1%

CC1CCOC(c2ccc(C(C)C)cc2)O1 (stereo not given)
inactive: [1] 8.4% | [2] -2.4% | [3] 2.9% | [4] -9.9% | [5] 9.45% | [6] -0.15%

Nc1ncnc(Nc2ccc(S(=O)(=O)O)cc2)n1
inactive: [1] -35.9% | [2] -32.6% | [3] -31.1% | [4] -1.25% | [5] -34.9% | [6] -27.2%

OC1CCC2CCCCC2C1 (stereo not given)
inactive: [1] -7.3% | [2] -16.9% | [3] -15.4% | [4] -25.1% | [5] -1.95% | [6] 2.85%

CCc1occc(=O)c1O
inactive: [1] 16.6% | [2] -6.95% | [3] -1.75% | [4] 1.75% | [5] 16.8% | [6] -9.1%

Cc1c2ccccc2c(C)n2c1nc1cc3ccccc3cc12
inactive: [1] 9.8% | [2] 11.9% | [3] 11.8% | [4] 8.55% | [5] 4.65% | [6] 28.6%

c1ccc(C2NC(c3ccccc3)c3c(ccc4ccccc34)O2)cc1 (stereo not given)
inactive: [1] 20.1% | [2] -2.1% | [3] 13.1% | [4] -19.9% | [5] -5.15% | [6] 20.6%

O=C(O)CCCc1ccc2c(c1)oc1ccccc12
inactive: [1] -18.6% | [2] -6.3% | [3] 1.5% | [4] -18.6% | [5] 13.6% | [6] 20.9%

CN(C)CC(CN(C)C)C(=O)/C=C/c1ccc(O)cc1
inactive: [1] 1.4% | [2] -2.25% | [3] 6.05% | [4] 6.35% | [5] 22.4% | [6] 5.5%

O=C(O)C1CC(O)c2ccccc2C1c1ccccc1 (stereo not given)
inactive: [1] -2.65% | [2] -1.15% | [3] -11.4% | [4] 22.6% | [5] 5.1% | [6] -17.3%

CNC(=O)OC(COC)CN1CCN(c2ccccc2C)CC1 (stereo not given)
inactive: [1] -25.8% | [2] -47.8% | [3] -10.6% | [4] -1.25% | [5] -8.3% | [6] -6.5%

O=[N+]([O-])c1ccc(SC2=NCCCN2)c(Cl)c1
inactive: [1] 36.7% | [2] -0.55% | [3] 33.9% | [4] 11.1% | [5] 32.6% | [6] 26.1%

O.O.O=c1[nH]cc(CO)c(=O)[nH]1.[NH2-].[NH2-].[Pt+2]
inactive: [1] 14.1% | [2] -1.15% | [3] 14.5% | [4] 16.6% | [5] 0.45% | [6] 4.25%

O=C(Nc1ccc([N+](=O)[O-])cc1)c1cc(N2CCOCC2)ccn1
inactive: [1] 38% | [2] 16.6% | [3] 21.6% | [4] 15.6% | [5] 2.15% | [6] 25.6%
